Our source for the growth values is PubChem BioAssay (NCI).

Some test systems named below: NCI-H23 lung; NCI-H226 lung; NCI-H322M lung; HOP-62 NSCLC; NCI-H460 lung; HOP-92 NSCLC; NCI-H522 lung; A549/ATCC NSCLC; 786-0 renal; DU-145 prostate; K-562 leukemia; MALME-3M melanoma; MDA-MB-231 breast; RXF 393 renal; SF-268 CNS; SF-295 CNS; SF-539 CNS; UACC-257 melanoma.
Common to all, as to experiment: NCI-60 one-dose screen, 48 h (100 = growth as untreated, 0 = no growth, -100 = all killed)
Holding throughout (conditions): 10 µM unless noted

The panel holds about 83,000 compounds, 20% with a hit somewhere; the sample as a whole holds those more often.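 The test compound was applied at a single concentration to cells in 96-well plates for 48 hours, and percent growth was recorded.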 A number with no mark means an inactive call. Active and inactive are the calls of the source. Rule for the calls: active = growth percent below 10; inactive = the rest.

Take `C=C(C)[C@@H]1CC[C@]2(CNCCO)CC[C@]3(C)[C@H](CC[C@@H]4[C@@]5(C)CCC(N)[C@@](C)(CO)[C@@H]5CC[C@]43C)[C@@H]12` (some centres not stated): the growth in the test on NCI-H23 lung was 46.8%; in the test on NCI-H226 lung, 94.1%; in the test on NCI-H322M lung, 47.5%; in the test with HOP-62 NSCLC, -53.7% (active); with NCI-H460 lung it was -56.4% (active); in the test on HOP-92 NSCLC, 38.8%. The growth in the test on NCI-H522 lung was -77.2% (active); with A549/ATCC NSCLC, -33.5% (active); in the test with 786-0 renal, -58.1% (active); with DU-145 prostate it was 10.3%; with K-562 leukemia it was -63.2% (active); in the test on MALME-3M melanoma it was -84.2% (active). The growth in the test on MDA-MB-231 breast is -68.4% (active); with RXF 393 renal, 30.2%; with SF-268 CNS, 10.1%; in the test with SF-295 CNS, -19.6% (active); in the test with SF-539 CNS, -80.5% (active); in the test with UACC-257 melanoma, -87.1% (active).
Consider `CCCNCC(=O)Nc1ccc(C(=O)OC(C)(C)CC)cc1`, for which the growth in the test on NCI-H23 lung is 102%; with NCI-H226 lung it was 95%; in the test with NCI-H322M lung it was 97%; in the test on HOP-62 NSCLC, 99.7%; in the test with NCI-H460 lung, 104%; in the test on HOP-92 NSCLC, 74.4%. The growth with NCI-H522 lung is 66.6%; in the test with A549/ATCC NSCLC it was 97.1%; in the test on 786-0 renal, 90.8%; with DU-145 prostate it was 101%; in the test on K-562 leukemia, 101%; with MALME-3M melanoma, 90.9%. The growth with MDA-MB-231 breast was 102%; in the test with RXF 393 renal, 116%; with SF-268 CNS, 99%; with SF-295 CNS, 103%; in the test on SF-539 CNS, 108%; in the test with UACC-257 melanoma, 105%.
Consider `C=C(C=O)C1CCC2(C(=O)O)CCC3(C)C(CCC4C5(C)CCC(O)C(C)(C)C5CCC43C)C12` (configuration not stated), for which the growth is -52.1% (active) in the test on NCI-H23 lung; 5.95% (active) in the test with NCI-H226 lung; 31.3% in the test with NCI-H322M lung; 14.8% in the test on HOP-62 NSCLC; -12.8% (active) in the test with NCI-H460 lung; 67.1% in the test with HOP-92 NSCLC. The growth in the test with NCI-H522 lung is 24.2%; in the test on A549/ATCC NSCLC, 34.1%; in the test with 786-0 renal, -37.3% (active); in the test on DU-145 prostate, -38.4% (active); in the test with K-562 leukemia, 13.6%; in the test on MALME-3M melanoma, 1.55% (active). Moreover, the growth is 32.6% with MDA-MB-231 breast; -63.7% (active) with RXF 393 renal; 24.3% in the test on SF-268 CNS; -6.97% (active) in the test on SF-295 CNS; -43.4% (active) in the test on SF-539 CNS; -46.4% (active) in the test with UACC-257 melanoma.
Take `CC[C@]1(O)C[C@H]2CN(CCc3c([nH]c4ccccc34)[C@@](C(=O)OC)(c3cc4c(cc3OC)N(C=O)[C@H]3[C@@](O)(C(=O)OC)[C@H](OC(C)=O)[C@]5(CC)C=CCN6CC[C@]43[C@@H]65)C2)C1`: the growth in the test on NCI-H23 lung was 290%; in the test on NCI-H226 lung it was 28.2%; in the test with NCI-H322M lung, 43.7%; with HOP-62 NSCLC, 11.7%; in the test with NCI-H460 lung, -2.68% (active); with HOP-92 NSCLC, 72.3%. Besides, the growth in the test with NCI-H522 lung was -13.1% (active); in the test with A549/ATCC NSCLC, 16.6%; with 786-0 renal, 12.4%; in the test on DU-145 prostate, -42.5% (active); in the test on K-562 leukemia, -0.624% (active); in the test on MALME-3M melanoma, 45.4%. The growth was -27.1% (active) in the test on MDA-MB-231 breast; -36% (active) in the test on RXF 393 renal; 23.9% with SF-268 CNS; 13.6% with SF-295 CNS; -28.7% (active) with SF-539 CNS; 5.68% (active) in the test with UACC-257 melanoma.
As to `COc1cc(/C=C/C(=O)c2cccc(-n3cc(-c4ccc(Cl)cc4)[nH]c3=O)c2)cc(OC)c1OC`, the growth is 52.3% in the test with NCI-H23 lung; 81.4% in the test with NCI-H226 lung; 92% in the test with NCI-H322M lung; 86.4% in the test with HOP-62 NSCLC; 54.7% in the test with NCI-H460 lung; 51.5% with HOP-92 NSCLC. The growth in the test with NCI-H522 lung was 16.5%; in the test on A549/ATCC NSCLC, 88.6%; with 786-0 renal, 82.2%; in the test on DU-145 prostate it was 37.1%; in the test on K-562 leukemia it was 20.9%; in the test on MALME-3M melanoma, 94.2%. Moreover, the growth in the test on MDA-MB-231 breast is 76.7%; with RXF 393 renal, 53.6%; with SF-268 CNS, 48.8%; with SF-295 CNS, 80.8%; in the test with SF-539 CNS, 33.7%; in the test with UACC-257 melanoma it was 67.2%.
For the compound `CC1(C)N=C(N)N=C(N)N1c1ccc(Cl)c(Cl)c1`, the growth was 19.2% in the test on NCI-H23 lung; 52.1% with NCI-H226 lung; 52.7% with NCI-H322M lung; 16.4% with HOP-62 NSCLC; 17% in the test on NCI-H460 lung; 72.3% with HOP-92 NSCLC. Further, the growth was 45.3% in the test on NCI-H522 lung; 30.1% with A549/ATCC NSCLC; 9.73% (active) with 786-0 renal; 46.5% with DU-145 prostate; 23.6% with K-562 leukemia; 67.8% in the test on MALME-3M melanoma. Besides, the growth is 68.4% with MDA-MB-231 breast; 61.4% with RXF 393 renal; 42.9% with SF-268 CNS; 17.2% in the test with SF-295 CNS; 13.4% in the test on SF-539 CNS; 55.6% in the test on UACC-257 melanoma.
With `CC(c1ccc(-n2cccn2)cc1)c1cnc(N2CCc3ccc(C(N)=O)cc3C2)s1` (configuration not stated), the growth in the test on NCI-H23 lung is 59%; in the test with NCI-H226 lung it was 43.6%; with NCI-H322M lung, 86.8%; with HOP-62 NSCLC it was 82.2%; in the test with NCI-H460 lung it was 74.5%; in the test with HOP-92 NSCLC it was 71%. Further, the growth with NCI-H522 lung was 41%; in the test with A549/ATCC NSCLC it was 65.8%; in the test with 786-0 renal, 65.8%; in the test on DU-145 prostate, 88.2%; in the test with K-562 leukemia it was 30.4%; in the test with MALME-3M melanoma, 72.4%. Also, the growth with MDA-MB-231 breast is 72.5%; with RXF 393 renal, 82.2%; with SF-268 CNS, 86%; with SF-295 CNS, 52.3%; in the test on SF-539 CNS, 70.7%; in the test with UACC-257 melanoma it was 48.7%.
Turning to `NC(=O)c1c(NC(=O)c2ccccn2)sc2c1CCC(=O)C2`, the growth in the test on NCI-H23 lung is 17.2%; with NCI-H226 lung it was 70.7%; in the test on NCI-H322M lung it was 94.3%; in the test with HOP-62 NSCLC, 81%; in the test on NCI-H460 lung it was 71.2%; in the test on HOP-92 NSCLC, 15.9%. The growth in the test on NCI-H522 lung was -13.5% (active); in the test on A549/ATCC NSCLC it was 60.6%; in the test with 786-0 renal it was 89.4%; with DU-145 prostate, 91.5%; in the test on K-562 leukemia, 10.1%; with MALME-3M melanoma, 49.4%. In addition, the growth in the test with MDA-MB-231 breast is 7.89% (active); with RXF 393 renal, 21.5%; in the test on SF-268 CNS, 21%; in the test with SF-295 CNS, 66.3%; with SF-539 CNS, 1.9% (active); with UACC-257 melanoma, 46.9%.
Regarding `COc1ccc(-c2cc(-c3ccc(Nc4nc(Nc5ccccc5)nc(Nc5ccc(Cl)cc5)n4)cc3)nc(N)c2C#N)cc1`, the growth in the test on NCI-H23 lung was -6.72% (active); with NCI-H226 lung, -60.9% (active); in the test on NCI-H322M lung, 42.2%; in the test on HOP-62 NSCLC, -31.1% (active); with NCI-H460 lung, 24.6%; in the test with HOP-92 NSCLC, -67.6% (active). Also, the growth in the test on NCI-H522 lung was -3.64% (active); in the test with A549/ATCC NSCLC, 38.2%; in the test on 786-0 renal, -81% (active); in the test on DU-145 prostate, 33%; in the test on K-562 leukemia, 4.07% (active); with MALME-3M melanoma it was -76.6% (active). Besides, the growth in the test with MDA-MB-231 breast was -27.4% (active); with RXF 393 renal, -12.1% (active); in the test on SF-268 CNS, -26.4% (active); in the test with SF-295 CNS, 34.4%; in the test on SF-539 CNS, -54.9% (active); with UACC-257 melanoma, -11.4% (active).
